According to ChEMBL document CHEMBL4513216, “Probing the Open Global Health Chemical Diversity Library for Multistage-Active Starting Points for Next-Generation Antimalarials” (ACS Infect Dis, 2020):
Out of some 69,000 compounds screened, about 8,600 (12%) showed an effect of 50% or more. The full list was thinned out, with strong results kept by preference.

test system: Plasmodium berghei; test: Screen against P. berghei liver stage (PbLuc), transformed with Luciferase, at 10uM; assay type: functional, HepG2; conditions: tested at 10 uM

Compound	INHIBITION
NC(=O)c1cnn2c1NCC(CNCCOc1ccccc1)C2 (stereo not drawn)	-18.43%
Cc1noc([C@@H]2CC[C@@H]3[C@@H](CCN3c3nnc(C)s3)O2)n1	50.4%
CN(C)CC(=O)N1CCc2onc(Cn3cccn3)c2C1	33.4%
Cc1ccc(C)c(CN(C)Cc2nnc3ccccn23)c1	9.45%
Cc1[nH]c2ccccc2c1-c1ccnc(N[C@@H](C)CO)n1	85.7%
CNc1ncccc1CN1CCN(c2cc(NC3CC3)nc(N)n2)CC1	5.11%
CCC1=N[C@@]2(CC[C@@H]3CN(C(=O)NCc4ccccc4)C[C@@H]32)C(=O)N1	50%
CC(C)C(C)NC(=O)Nc1ccc(F)c(C(N)=O)c1 (stereo not drawn)	1.75%
CCOc1ccccc1C1CCCN1 (stereo not drawn)	15.8%
Cc1noc(C2CCC3(CCN(C(=O)c4cnccn4)CC3)O2)n1 (stereo not drawn)	-4.32%
CCc1ncc2c(n1)CN(Cc1nc(-c3ccoc3)no1)CC2	27.8%
CCS(=O)(=O)N1CCc2ccc(NC(=O)Nc3ccc(F)cc3F)cc21	72.6%
CCCc1noc(-c2ccc(-n3ncc(C(=O)O)c3C)nc2)n1	7.92%
Cn1cncc1-c1nnc([C@H]2CCN(CC3CCCCC3)C2)o1	-17.1%
CN1CCN(C2CCOCC2)CC12CCC(=O)N(CC1CC1)CC2 (stereo not drawn)	5.46%
Cc1cnc(C)c(N2CCCC(CC3CC3)(C(=O)O)C2)n1 (stereo not drawn)	57.5%
Cc1cc(NC(C)c2nnn[nH]2)n2nc(C)c(C)c2n1 (stereo not drawn)	5.91%
Cc1nc(NC(=O)NC2CC(=O)N(C)C2)nn1C(C)C (stereo not drawn)	40.6%
O=C(Cc1n[nH]c2ccccc12)N1CCC(Nc2cccnn2)CC1	49.3%
OC1CCN(c2ccnc3c(F)cc(Br)cc23)CC1	16.6%
O=C1COc2cc(C(=O)NS(=O)(=O)c3ccc(F)c(F)c3)ccc2N1	41.5%
Cc1ccnn1CCC(=O)N1C[C@@H](O)[C@H](Oc2cccc(F)c2)C1	9.93%
CN(C)c1nccc(N(C)Cc2nc3ccccc3n2C)n1	55.5%
Cc1cnc(CCNC(Cc2ccncc2)C(F)(F)F)s1 (stereo not drawn)	11.7%
O=C1CCCN1Cc1nnn2c1CN(c1cccnc1)CCC2	6.67%
Cc1cn2c(n1)CCC(NC(=O)CCCOCc1ccccc1)C2 (stereo not drawn)	53.4%

Compound	INHIBITION
OCCOc1cc(F)ccc1NCc1cccc(F)c1F	54.5%
CN(C)CCN(Cc1ccc(Cl)cc1)C(=O)c1cc[nH]n1	10%
C[C@@H]1C[C@H](C(F)(F)F)n2nc(C3CCN(S(=O)(=O)N(C)C)CC3)cc2N1	-2.11%
O=C([C@@H]1C[C@@H]2CCN(CCc3ccccc3)C[C@H]2O1)N1CCCC1	50%
CC(=O)N1CCO[C@H]2[C@H](OCCCn3cccn3)CC[C@@H]21	19.4%
CCN(Cc1noc(CC(C)C)n1)Cc1cc2ccc(F)cc2[nH]c1=O	-7.65%
Cc1cc2c(c(-c3c[nH]c(C)n3)c1)OC(CN)C2 (stereo not drawn)	11.6%
CC(C)c1noc(-c2ccc(NCCCC3CCOC3)nc2)n1 (stereo not drawn)	43.9%
Cc1cc(N2CCC(c3n[nH]c4nccnc34)CC2)ncn1	58.1%
CSCc1noc(CNC(=O)C2CCN(C(=O)C3CCC3)CC2)n1	16.7%
Cn1cccc1CNC(=O)N(CCO)C1CCCc2ccccc21 (stereo not drawn)	26.8%
Cn1cc(CN2CC[C@H](O)[C@@H]2Cc2ccccc2)cn1	17.1%
CN(Cc1ccccc1)CC(C)(C)NC(=O)c1cnns1	25.3%
CCN(CC)c1ccc(NS(=O)(=O)c2cncc(F)c2)cn1	46.8%
O=C(CCN1CCCC1)Nc1c2c(cc3c1CCC3)CCC2	6.29%
CCN(C(C)=O)C1CCN(c2nccc(CCC(F)(F)F)n2)C1 (stereo not drawn)	48.5%
COCCN1Cc2nccn2CC(COCc2csc(C)n2)C1 (stereo not drawn)	29.5%
Cc1noc2ncc(C(=O)NCC3CCS(=O)(=O)C3)cc12 (stereo not drawn)	-49.1%
Cc1cc2ncn(C(=O)N3CCCCC3)c2cc1C	-16%
Cc1nn(C)c(N2CCOCC2)c1CNCc1ccc(C(C)O)cc1 (stereo not drawn)	43.2%
CN(C)Cc1nn(C)c2c1CN(C(=O)c1ccc[nH]1)C2	-4.02%
Cc1ccc(S(=O)(=O)N2CCOCC2C#N)c(F)c1 (stereo not drawn)	-26.1%
CNc1ccnc(N2C[C@@H](C)[C@](O)(C3CCC3)C2)n1	30.1%
Cn1nc(C2CN(C(=O)c3ccncc3)C2)c2nccnc21	22%
Cc1ccc(Cn2c(=O)[nH]c3cccnc3c2=O)cc1	-5.64%
O=C(c1cccnc1)N1CCn2nnc(COc3ccccn3)c2C1	41.6%

Compound	INHIBITION
Cc1cccc(C(=O)Nc2c(C(N)=O)n[nH]c2C)c1C	-41.9%
O=C(COC1CCCC1)NCc1ccc(O)c(F)c1	-16.4%
CCc1noc(C(C)N2CCN(c3ccc(C#N)cn3)CC2)n1 (stereo not drawn)	-25.3%
CC(=O)c1ccc(OCC(=O)NS(=O)(=O)c2ccc(Cl)s2)cc1	36.8%
Cc1nn(C)c(C)c1CNCc1ccc(N2CCOCC2)nc1	32.8%
COc1ccc(NC(=O)N2CCCCC2c2ncc[nH]2)cc1 (stereo not drawn)	11.2%
Cc1cnc(C(=O)NCc2ccnc(N(C)C)c2)cn1	11.6%
O=C(NC(C(=O)Nc1cc[nH]n1)c1ccccc1)C1CCC1 (stereo not drawn)	50.7%
COCCN1CCC2(CC1)CC(NCc1cncn1C)c1ccccc12 (stereo not drawn)	54.1%
CC(C)N(C)C(=O)c1ccc(CNc2ccncc2Cl)cc1	97.1%
CC(Nc1nc(-c2ccccc2)nc2c1CCNCC2)c1cccnc1 (stereo not drawn)	31.4%
O=C(NCc1ccco1)c1cccc(CN2CCCC2CO)c1 (stereo not drawn)	5.58%
Cc1csc2ncc(-c3ccnc(NC4CCOCC4)n3)c(=O)n12	-9.27%
CC(C)n1c2ccccc2c2c1cc(C(=O)N(C)C)n2C	82%
CN(C)CCN1C(=O)CCC12CCCN(C(=O)N(C)C)CC2 (stereo not drawn)	9.97%
CC(c1ccccc1F)N(CC(N)=O)C1CC1 (stereo not drawn)	72.1%
COc1ccccc1C(NCc1ccc(SC)cc1)c1nccn1C (stereo not drawn)	29.06%
Cc1nc(C2CCCN2C(=O)Cc2ccc3c(c2)OCO3)nc(O)c1C (stereo not drawn)	22%
COCCN1CCCC(c2ccnc3c(C(N)=O)cnn23)C1 (stereo not drawn)	37.7%
COc1cccc2cc(CNCc3ccnc(N4CCCCC4)c3)oc12	-19.4%
Cn1cc(CN2CCO[C@@H]3CN(Cc4ccoc4)C[C@@H]3C2)cn1	-18.4%
CC(=O)N(C)c1nc(CN2CCCC2c2cnn(C)c2)cs1 (stereo not drawn)	50.3%
O=C(CC1CCCC1)N1C[C@@H]2CN(Cc3ccoc3)CCO[C@@H]2C1	34.6%
Cc1cc(C(=O)N2CCc3nc(C4CCCN4)ncc3C2)cs1 (stereo not drawn)	-16.5%
Cc1nn(C)c(C)c1C1CCCN1C(=O)c1cnccn1 (stereo not drawn)	2.97%
CN(C)C(=O)CO[C@H]1CN(Cc2nccs2)[C@@H]2COC[C@H]12	0.71%

Compound	INHIBITION
O=c1cc(Cn2ccnc2)nc2n1CCCN(Cc1ccncc1)C2	-32%
Cc1cc(OCC(=O)N2CCCC(c3nc(C)c(C)s3)C2)no1 (stereo not drawn)	0.914%
COCCCS(=O)(=O)N(Cc1cccc(C)c1)Cc1ccccn1	4.13%
CN(CC1(CO)CCC1)C(=O)C1CCC(=O)N(Cc2ccc(Cl)cc2)C1 (stereo not drawn)	49%
CCc1nc2c(c(C)c(C)n2Cc2cccnc2)c(N)c1C	29.1%
O=C(Cn1ccc2ccc(Br)cc21)NCc1ccc(C(=O)O)cc1	-30.8%
Cc1cc(S(=O)(=O)NCC(C)(O)CN(C)C)c(F)cc1F (stereo not drawn)	36.5%
COCCN1CCC(CNc2nc3ccccc3o2)CC1	61%
CCc1nnsc1C(=O)N1CCOC(c2nc(C(C)C)n[nH]2)C1 (stereo not drawn)	-2.61%
Cc1ccc2c(n1)N(CCN(C)C)CCN(C(=O)c1ccoc1)C2	48.6%
CC(C)c1nnc(NC(=O)c2cccc(OCC(F)(F)F)n2)[nH]1	-38.6%
CC(C)c1nnc2n1CC(CNCc1ccsc1)CC2 (stereo not drawn)	5.85%
CN1CCN(C(=O)C2CCN(c3cccnn3)CC2)CC1	-9.32%
Clc1ccccc1CN1CCCC(c2nnc(-c3cnccn3)o2)C1 (stereo not drawn)	2.71%
O=C(c1cnccn1)N1CC[C@H]2[C@@H]1CCC(=O)N2c1cccnc1	22.9%
CC(C)CCNC(=O)CNC(=O)N1CCc2c([nH]c3ccc(Cl)cc23)C1	-2.13%
Cc1n[nH]c(C)c1CCC(=O)NCC1CCOc2ccccc2C1 (stereo not drawn)	49.9%
COc1ccc(CCN2C(=O)O[C@@H]3CN(C)C[C@@H]32)cc1	51.2%
CC(NC(=O)NCCCc1n[nH]c(N)c1C#N)c1ccccc1 (stereo not drawn)	31%
CCc1nc(C2CCCN(C(=O)c3ccccc3O)C2)no1 (stereo not drawn)	37.9%
Cn1cc(CN2Cc3c(cnn3C)C(COCC3CC3)C2)cn1 (stereo not drawn)	47.9%
CNC(=O)c1nc2c(s1)CCN(C(=O)c1cccnc1)CC2	-10.4%
CCOCCN1CCN(CCOC)CC1C (stereo not drawn)	11.4%
CS(=O)(=O)NCC1CCCN(C(=O)Nc2ccccc2N2CCCC2)C1 (stereo not drawn)	-75.9%
CNC(=O)CN(C)c1nc(-c2ccc(C(N)=O)cc2)nc2c1CCNC2	10.3%
